# High-throughput results (PubChem)
# E coli growth-1 = E. coli V3065 growth inhibition, primary screen, counter-screen for AddAB inhibitor project, absorbance, OD600. inhibition, % at 11.9 µM. hit rate 0.27% among 330,000. 18 h. AID 449728, 2010;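 active = inhibition above the campaign's mean inhibition across all tested compounds plus 3 SD, cut at about 9.9% in these data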;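 note: uninfected addAB+ strain grown without phage in ampicillin broth; 0% = DMSO wells and 100% = ciprofloxacin 0.95 µg/ml wells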
# phage Ecoli inh = growth loss of phage-infected E. coli, primary screen, RecBCD inhibitor project, absorbance, with phage, HTS; inhibition, % at 11.9 µM; hit rate 0.26% among 360,000; AID 651602, 2012; in the data active = inhibition above about 11%
# Tat transport = E. coli Tat export inhibitors, primary screen, MC4100, TorA-mCherry reporter, fluorescence, single point | inhibition, % at 10 µM | hit rate 0.036% among 340,000 | AID 488895, 2010;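 active = mean replicate inhibition at least 50% and at least half of replicates individually reaching 50%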;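 note: exported cargo escapes ClpAP degradation while cytoplasmic cargo is degraded and loses fluorescence; 0% = median of neutral control wells and 100% = median of NaSCN control wells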
# AddAB inh = growth inhibition of E. coli expressing H. pylori AddAB, primary screen, AddAB inhibitor project, absorbance | inhibition, % at 11.9 µM | hit rate 0.29% among 330,000 | AID 435030, 2010; in the data active = inhibition above about 12%;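 note: 0% = vehicle wells of infected cells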
# E coli growth-2 = E. coli growth inhibition, primary screen, OD600. hit rate 0.21% among 330,000. AID 1053175, 2014. OD600 absorbance (concentration not given with the values). Escherichia coli growth, 23 h; stronger effect = lower value;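 active = OD600 absorbance below the run mean of sample wells minus 3.6 SD, in any replicate, cut at about 0.56 in these data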
# RecBCD conf = growth loss of phage-infected RecBCD+ E. coli, confirmation, RecBCD inhibitor project, absorbance, E. coli V66, T4 gene 2 phage. AID 651982, 2013. shares compounds with phage Ecoli inh. inhibition, % at 11.9 µM. E. coli V66 + T4 2- phage, growth OD. hit rate 45% among 890;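 active = mean inhibition over triplicates exceeding the hit threshold derived in the original primary screen, cut at about 11% in these data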
# Ecoli viability = E. coli viability inhibition, counter-screen for RecBCD inhibitor project, absorbance, high throughput | absorbance (OD) growth | shares compounds with phage Ecoli inh | hit rate 29% among 890 | inhibition, % at 11.9 µM; in the data active = inhibition above about 20%;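 note: E. coli strain V66 grown with compound alone and no phage infection; 0% = bacteria with DMSO vehicle only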
# AddAB phage OD = growth loss of phage-infected AddAB-carrying E. coli, confirmation, counter-screen for RecBCD inhibitor project, absorbance, E. coli V3065, T4 phage; shares compounds with phage Ecoli inh; E. coli expressing H. pylori AddAB + T4 phage, OD growth; gene 2 mutant T4, recBCD-deleted host; hit rate 45% among 890; inhibition, % at 11.9 µM;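 active = mean inhibition above the solvent-only control wells' mean plus 3 SD, cut at about 22% in these data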;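 note: higher means less bacterial growth from phage killing when AddAB is blocked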
# * hit, by the source's call; nt = not tested or not shown. Hits are enriched below; roughly 0.5% of the tested compounds scored in any of these assays.
SMILES,E coli growth-1,phage Ecoli inh,Tat transport,AddAB inh,E coli growth-2,RecBCD conf,Ecoli viability,AddAB phage OD
c1cc(-c2ccsc2)n2ccnc2c1,nt,10.9*,nt,nt,nt,0.7,-0.2,12.3
CN1CCN(C(c2ccccn2)c2cc(Cl)c3cccnc3c2O)CC1 (stereo not drawn),-0.8,7.6,-7.5,5.3,0.621,nt,nt,nt
O=S(=O)(c1ccc(Cl)cc1)N1CCN(Cc2ccc(O)c3ncccc23)CC1,8.6,17.4*,0.6,7.9,0.703,6.2,10.8,14.3
CSC1SCC2C(=O)N(C)C(C(C)C)C(=O)OCC(NC(=O)c3cnc4ccccc4n3)C(=O)NC(C)C(=O)N(C)C1C(=O)N(C)C(C(C)C)C(=O)OCC(NC(=O)c1cnc3ccccc3n1)C(=O)NC(C)C(=O)N2C (stereo not drawn),nt,99.1*,37.4,nt,nt,88.8*,91.8*,80.8*
CCOc1ccc(CN2C(=O)c3ccccc3C2C(=O)NC(C)CC)cc1OC (stereo not drawn),0.5,3.3,4.3,-0.7,0.651,nt,nt,nt
Cc1nnc(NS(=O)(=O)c2ccc(N)cc2)s1,5.5,12.1*,-2.3,3.8,0.628,4.5,3.1,26.6*
Cc1ccnc(NC(=O)c2ccccc2[N+](=O)[O-])c1,0.7,2.6,2.3,2.1,0.701,nt,nt,nt
O=C1NC(=S)S/C1=C\C=C\c1ccc([N+](=O)[O-])o1,nt,96*,68*,nt,0.07*,99*,99*,99*
CCC(=CC(=O)c1ccncc1)Nc1ccc(Br)cc1,nt,nt,nt,nt,0.678,nt,nt,nt
Cc1ccc(C2C3C(=O)N(C)C(=O)C3[C@]3(C)C(=O)N(Cc4ccccc4)CC(=O)N23)o1 (stereo partly drawn),nt,nt,nt,nt,0.691,nt,nt,nt
CCOc1ccc(NC(=O)c2cc3ccccc3cc2O)cc1,-0.3,4.5,-4.2,2.4,0.675,nt,nt,nt
Cn1c(-c2ccc3c(c2)OCO3)cnc1NCc1ccccc1,1.2,0.7,4.2,-0.3,0.724,nt,nt,nt
Cc1ccc(NC(=O)Nc2ccccc2)cc1[N+](=O)[O-],5.1,8.8,1.8,5.6,0.54,nt,nt,nt
COC(=O)C(N)Cc1ccc(O)c(O)c1 (stereo not drawn),0.8,-1.0,7.4,1.2,0.681,nt,nt,nt
CCNC(=S)NNC(=S)NCc1ccccc1,1.8,11.1*,-5.0,10.5,0.716,4.0,3.1,8.6
Nc1nc(=O)n(C2CCC(CO)O2)cc1F (stereo not drawn),nt,11.3*,nt,nt,nt,9.9,4.9,31.0*
O=C(/C=C/c1ccccc1)c1cc(Br)ccc(=O)c1O,10.1*,26.6*,-10.2,8.9,0.709,16.2*,21.9*,6.2
COc1ccc2cc(C(c3nnnn3C3CCCCC3)N3CCCCCC3)c3nnnn3c2c1 (stereo not drawn),0.2,0.5,-5.9,0.4,0.728,nt,nt,nt
Nc1nc(Cl)nc2c1ncn2[C@@H]1O[C@H](CO)[C@@H](O)[C@H]1O,0.3,4.6,5.1,-1.6,nt,nt,nt,nt
CN=c1scc(-c2cccs2)n1/N=C/c1ccc(O)c(O)c1O,9.6,13.2*,1.7,10.7,nt,5.3,6.3,8.1
CN(C)c1ccc(-c2cc(O)c3ncccc3c2)cc1,10.8*,13.9*,-8.9,7.4,nt,1.5,2.4,1.5
O=C(NNS(=O)(=O)c1ccc(F)cc1)c1cc(Cl)ccc1O,nt,15.0*,8.0,nt,0.634,-3.0,-1.1,3.5
Cc1cn(C2CC(O)C(O)C(CO)O2)c(=O)[nH]c1=O (stereo not drawn),nt,2.7,nt,nt,nt,nt,nt,nt
CC(CSc1ccc(Br)cc1)CN1CCC(O)CCC1=O (stereo not drawn),nt,nt,nt,nt,0.665,nt,nt,nt
CCC1SC(=NN=Cc2ccco2)N(Cc2ccccc2C)C1=O (stereo not drawn),nt,nt,nt,nt,0.681,nt,nt,nt
SMILES,E coli growth-1,phage Ecoli inh,Tat transport,AddAB inh,E coli growth-2,RecBCD conf,Ecoli viability,AddAB phage OD
COc1ccccc1C(=O)NNC(=S)NC(=O)c1cccs1,-0.2,0.6,8.2,3.9,nt,nt,nt,nt
FC(F)(F)c1ccc(NC(=S)NC2CCCCC2)cc1,9.3,14.7*,0.1,9.6,0.635,6.7,7.6,9.2
C=CCOc1ccc(C=NNc2ccccn2)cc1OC,nt,nt,nt,nt,0.671,nt,nt,nt
Nc1nc(=S)c2ncn(C3CCCCC3)c2[nH]1,nt,1.6,-7.7,nt,0.683,nt,nt,nt
O=C(C1=C(c2ccccc2)C(=O)c2ccccc2C1=O)c1ccccc1,nt,11.1*,0.3,nt,0.662,-4.2,-3.3,4.5
Cc1cc(NC(=O)Cn2c(C)nc3ccccc3c2=O)ccc1Br,18.7*,13.4*,4.3,20.0*,0.759,12.1*,16.8,17.4
O=C(Cc1cnn(-c2ccccc2)c1)c1ccc(O)c(O)c1O,8.1,11.3*,12.2,12.0,0.637,1.6,4.5,10.0
CCN1CCN(C(=O)C2=CC(c3ccc(C)cc3)=NS(=O)(=O)N2C)CC1,-0.1,12.1*,6.3,-0.3,0.754,-3.4,-2.0,-2.8
NC(N)=N/N=C/c1ccc(OCc2ccc(Cl)cc2)cc1,2.0,2.6,3.1,2.5,nt,nt,nt,nt
CCCCN1CC(=O)N2C(c3ccc(Cl)cc3)C3C(=O)N(CC)C(=O)C3[C@]2(Cc2ccccc2)C1=O (stereo partly drawn),nt,nt,nt,nt,0.68,nt,nt,nt
C#CCOCCOCCOCCNc1nc(N2CCN(C(=O)C(CO)n3cc(C(N)C(C)C)nn3)CC2)nc(N2CCN(C(=O)C(CCCCN)n3cc(C(N)C(C)CC)nn3)CC2)n1 (stereo not drawn),nt,nt,nt,nt,0.69,nt,nt,nt
CC(=O)NNC(=S)NC(=O)c1ccc(C)cc1,-5.9,0.1,2.9,-3.9,0.716,nt,nt,nt
Cc1nccn1Cc1ccccc1,2.2,100.2*,7.2,-0.6,0.696,0.3,0.8,-0.5
O=C(O)c1ccc(S(=O)(=O)/N=C2\C=C(Nc3ccccc3F)C(=O)c3ccccc32)cc1,2.5,12.6*,-13.3,9.3,0.618,5.4,6.3,11.8
CCOc1ccc(NC(=O)Nc2ccc3nsnc3c2)cc1,2.5,11.2*,-10.6,5.0,0.652,5.4,5.5,-1.3
C=CCN=c1scc(-c2ccco2)n1/N=C/c1ccc(O)c(O)c1O,6.6,10.9*,11.4,5.9,nt,6.0,7.1,3.0
O=c1[nH]c(=O)n(C2OC(CO)C(O)C(O)C2O)cc1F (stereo not drawn),nt,3.7,nt,nt,nt,nt,nt,nt
CCCCn1c(CNC(=O)Cc2ccccc2)nc2ccccc21,-1.5,99.5*,-2.6,-0.5,0.7,-2.9,-3.3,3.1
CCOC(=O)C1C2COc3ccc(Cl)cc3C2N2C(=O)c3cc(Br)ccc3NC(=O)[C@@]12C (stereo partly drawn),nt,nt,nt,nt,0.729,nt,nt,nt
